In the library only some 2.4% were active in any assay of this set; here they are far more common.
APOBEC3A inh: human APOBEC3A DNA deaminase inhibition; P31941; recombinant A3A, FAM/TAMRA ssDNA deamination fluorescence; inhibition, % at 20 µM; 0.41% of 330,000 active; AID 493011;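 active = at least 40% inhibition at 20 µM here, with at most 30% in a related deaminase screen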
ADAM17 inh: inhibitors of human ADAM17; recombinant ADAM17, EDANS/DABCYL FRET peptide cleavage; inhibition, % at 6.95 µM; 0.83% of 370,000 active;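 active = inhibition above the mean of compounds lying between control limits plus 3 SD, set per campaign, cut at about 8.5% in these data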
ADAM10 inh: inhibits human ADAM10. recombinant ADAM10, EDANS/DABCYL FRET peptide cleavage, 3 h. inhibition, % at 7 µM. 0.62% of 370,000 active. AID 720582;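 active = inhibition above a per-campaign cutoff equal to the mean of compounds falling between control-based bounds plus 3 SD, cut at about 20% in these data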
APOBEC3G inh: APOBEC3G (human) deaminase inhibition; 0.28% of 330,000 active; recombinant A3G, ssDNA deamination FAM/TAMRA fluorescence; Q9HC16; inhibition, % at 20 µM;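 active = inhibition of at least 40% at 20 µM, with no more than 30% in the related APOBEC3A deaminase screen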
CendR NRP1 mod: alters CendR peptide binding to human NRP-1; O14786; FAM-RPARPAR peptide binding to NRP-1, fluorescence polarization; inhibition, % at 25 µM; 0.85% of 360,000 active; AID 602438;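 active = inhibition or corrected inhibition above about 18%, plus a signal ratio from 0.5 to 1.5, limit read from the data, passing the limit was not always enough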
Target sequence (O14786 whole entry, looked up): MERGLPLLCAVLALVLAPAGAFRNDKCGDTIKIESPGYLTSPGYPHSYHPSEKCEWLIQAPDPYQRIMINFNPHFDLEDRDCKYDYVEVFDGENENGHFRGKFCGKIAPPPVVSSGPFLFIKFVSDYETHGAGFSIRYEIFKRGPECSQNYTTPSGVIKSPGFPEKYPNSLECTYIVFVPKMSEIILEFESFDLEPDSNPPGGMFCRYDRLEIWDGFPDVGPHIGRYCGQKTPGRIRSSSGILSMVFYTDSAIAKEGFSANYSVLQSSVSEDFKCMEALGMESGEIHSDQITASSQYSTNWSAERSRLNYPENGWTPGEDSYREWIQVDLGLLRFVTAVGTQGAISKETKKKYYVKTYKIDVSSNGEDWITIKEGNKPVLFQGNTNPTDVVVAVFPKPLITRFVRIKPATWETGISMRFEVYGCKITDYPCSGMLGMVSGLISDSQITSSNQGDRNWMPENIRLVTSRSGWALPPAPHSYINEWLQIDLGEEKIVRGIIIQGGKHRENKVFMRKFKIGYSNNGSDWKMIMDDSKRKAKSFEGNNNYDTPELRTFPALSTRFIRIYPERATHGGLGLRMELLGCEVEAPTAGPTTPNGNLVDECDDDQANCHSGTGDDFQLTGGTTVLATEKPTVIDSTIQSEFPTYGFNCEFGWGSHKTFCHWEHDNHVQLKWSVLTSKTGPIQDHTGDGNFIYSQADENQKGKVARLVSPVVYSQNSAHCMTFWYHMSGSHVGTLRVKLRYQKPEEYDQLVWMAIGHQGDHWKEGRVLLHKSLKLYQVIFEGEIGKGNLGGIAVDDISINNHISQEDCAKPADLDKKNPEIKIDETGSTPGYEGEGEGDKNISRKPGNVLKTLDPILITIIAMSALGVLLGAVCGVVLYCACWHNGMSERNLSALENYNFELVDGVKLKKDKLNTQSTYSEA
ADAM10 counter: inhibits human ADAM10 in ADAM17 exosite counter-screen; shares compounds with ADAM17 inh; recombinant ADAM10, EDANS/DABCYL FRET peptide cleavage, 3 h; inhibition, % at 6.95 µM; 47% of 2,900 active; AID 743256;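 active = mean inhibition over the triplicate runs exceeds the activity threshold set in the earlier primary screen, cut at about 20% in these data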
ADAM17 confirm: human ADAM17 inhibition, confirmation. shares compounds with ADAM17 inh. recombinant ADAM17, EDANS/DABCYL QFRET peptide cleavage. inhibition, % at 6.95 µM. 65% of 2,900 active. AID 743257;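 active = mean inhibition across replicates above the hit cutoff set in the primary screen, cut at about 8.5% in these data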
Each line names hits and unclear results; the compound was inactive in the other large screens (follow-up assays come after a bar, where shown).

CSCCC(c1nnnn1Cc1ccccc1)N1CCC2(CC1)C(=O)NCN2c1ccccc1 (centres undefined)	ADAM17 inh 11 (no result: APOBEC3A inh, APOBEC3G inh) | ADAM10 counter inactive | ADAM17 confirm inactive
Cc1cccc(N2C(=O)/C(=C/c3ccc(CN(CCC#N)S(C)(=O)=O)o3)C(=O)NC2=S)c1	ADAM17 inh 9.1 | ADAM10 counter inactive | ADAM17 confirm inactive
CC(C)OC(=O)C1C(c2ccc(I)cc2)CC2CCC1N2C (centres undefined)	none (no result: APOBEC3A inh, APOBEC3G inh, CendR NRP1 mod)
O=C(c1cc2c(s1)CCCCCC2)N1CCC2(CC1)OCCO2	ADAM17 inh 8.7 | ADAM10 counter inactive | ADAM17 confirm 12
CC(c1ccccc1)n1cncc1C(=O)O (centres undefined)	ADAM17 inh 9.4 | ADAM10 counter inactive | ADAM17 confirm 11
Cc1ccccc1C(=O)NCCN1CCC2(CC1)C(=O)NCN2c1ccccc1	none (no result: APOBEC3A inh, APOBEC3G inh, CendR NRP1 mod)
COc1ccc(Cn2c(N)c(C(=O)NCc3ccco3)c3nc4ccccc4nc32)cc1OC	none
CCc1sc(C(=O)N2CCC3(CC2)OCCO3)cc1Br	none
CC(C)=CCc1c(O)cc2c(c1O)C(=O)CC(c1ccc(O)cc1)O2 (centres undefined)	ADAM17 inh 9.3 | ADAM10 counter 37 | ADAM17 confirm 20
CN1C[C@H](O)[C@H]2C[C@@H]1c1ccccc1O2	none (no result: APOBEC3A inh, APOBEC3G inh, CendR NRP1 mod)
CC(C)S(=O)(=O)N1Cc2ccc(Br)cc2-n2nncc2C1	none (no result: APOBEC3A inh, APOBEC3G inh, CendR NRP1 mod)
CC(C)c1ccc(-n2c(O)c(C=NC(CCS(C)=O)C(=O)O)c(=O)[nH]c2=S)cc1 (centres undefined)	ADAM17 inh 9.2 | ADAM10 counter inactive | ADAM17 confirm inactive
COc1ccc(C(=O)Nc2cccc(S(=O)(=O)NCc3ccco3)c2)cc1	ADAM17 inh 8.7 | ADAM10 counter 23 | ADAM17 confirm 15
COC(=O)C1=C(c2ccc(F)cc2OCc2ccccc2)C[C@@H]2CC[C@H]1N2C(=O)NCc1ccc([N+](=O)[O-])cc1	ADAM17 inh 9.0 | ADAM10 counter 30 | ADAM17 confirm 20
Cc1cc(O)c2c(c1)OC(C)(C)C1=C2CC(C)CC1 (centres undefined)	ADAM17 inh 12 | ADAM10 counter 30 | ADAM17 confirm 14
COC(=O)C1=C(c2ccc(F)cc2OCc2ccccc2)C[C@@H]2CC[C@H]1N2C(=O)NCc1ccc(C)cc1	none
CS(=O)(=O)c1ccc(C2=C(CNC(=O)c3ccncc3)[C@H]3CC[C@@H](C2)N3Cc2ccco2)cc1	none (no result: APOBEC3A inh, APOBEC3G inh)
COC(=O)C1(F)C(=O)NC(=O)NC1O (centres undefined)	none (no result: APOBEC3A inh, APOBEC3G inh)
Cc1ncoc1C(=O)NCC1=C(c2ccc(S(C)(=O)=O)cc2)C[C@@H]2CC[C@H]1N2CCOc1ccccc1	none (no result: APOBEC3A inh, APOBEC3G inh)

High-throughput results from PubChem BioAssay.
